Source: PubChem BioAssay
The list is not random: actives were taken first. Their share in the collection is about 1.4%.
TrxR1 substrate: is turned over as a substrate by rat TrxR1; Potency, µM (doses to about 114 µM), without a hit: at the top dose activity change, negative = substrate turnover; 390,000 tested, 0.01% active; AID 588456; purified TrxR1 substrate turnover, NADPH consumption readout; O89049; further: potency means the concentration at half of the fitted maximal effect; on the % scale 0 is the no-effect control and ±100 the full control effect; nearly all actives have a fitted effect of over 50% in size
Target sequence (O89049 whole entry, looked up): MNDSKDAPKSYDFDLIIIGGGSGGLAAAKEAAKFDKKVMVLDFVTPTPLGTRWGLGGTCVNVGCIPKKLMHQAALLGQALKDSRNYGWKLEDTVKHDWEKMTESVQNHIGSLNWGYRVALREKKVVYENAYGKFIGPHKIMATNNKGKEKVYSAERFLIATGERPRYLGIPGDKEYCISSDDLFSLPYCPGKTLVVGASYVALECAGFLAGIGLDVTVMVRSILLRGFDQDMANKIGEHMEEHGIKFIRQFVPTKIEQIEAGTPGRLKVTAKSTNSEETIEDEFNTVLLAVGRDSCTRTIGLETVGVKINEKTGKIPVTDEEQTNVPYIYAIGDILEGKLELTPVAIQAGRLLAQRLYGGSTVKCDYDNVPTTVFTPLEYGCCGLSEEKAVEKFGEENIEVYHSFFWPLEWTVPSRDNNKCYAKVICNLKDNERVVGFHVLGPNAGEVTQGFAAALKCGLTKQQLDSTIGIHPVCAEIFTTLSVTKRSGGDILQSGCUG
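Rat TrxR1, dispensed at 90 nM, was prereduced with 400 uM NADPH (final) for 5 min at ~22 deg C, then incubated with compound 15 min before 400 uM selenite. A first-read NADPH fluorescence drop versus no-compound background flagged substrates.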
A-T KAP1 phos: potential ataxia-telangiectasia treatments restoring KAP-1 phosphorylation. F2112 A-T fibroblasts, KAP-1 phosphorylation AlphaLISA; neocarzinostatin DNA damage 30 min before lysis. Potency, µM (top dose mostly 57.5 µM), for inactives: at the highest dose activation, most hits filed as activators. 320,000 tested, 0.19% active. AID 485349; further: potency means the concentration at half of the fitted maximal effect; % of control where 0% means no effect; nearly all actives have a fitted effect of over 45% in size
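hTERT-immortalized A-T patient fibroblasts (F2112), 500 cells/well in OPTI-MEM, 1% FBS, got compounds for 60 min, then NCS for 30 min at 37C. Lysates were then assayed for phospho-KAP-1 by AlphaLISA (anti-pKAP1 donor, anti-KAP1 acceptor beads), 6 hr at 25C.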
rTrxR1 inhibitor: inhibitors of rat thioredoxin reductase 1 | O89049 | 390,000 tested, 1% active | Potency, µM (titrated, usually from 114 µM), without a hit: top-dose activity change, negative = inhibition, usual class: inhibitors | recombinant rTrxR1, NADPH fluorescence consumption, selenite substrate; further: potency means the concentration at half of the fitted maximal effect; on the % scale 0 is the no-effect control and ±100 the full control effect; nearly all actives have a fitted effect of over 65% in size
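Rat TrxR1 (90 nM in the dispensed reagent) was pre-reduced with 400 uM NADPH for 5 min at room temperature, then incubated with compound for 15 min. After 400 uM selenite was added, NADPH fluorescence (Ex 340/Em 450 nm) was followed for 8 min.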
pAkt inh: Akt phosphorylation inhibition | Neuro2A IGF-stimulated pAkt S473 HTRF, 20 min; active compounds read low | activity change, % for hits at 50 µM | 360,000 tested, 0.32% active | AID 651550; in the data active means activity change below about -80%; inconclusive means mostly about -51% to -80%; further: on the % scale 0 is the no-effect control and ±100 the full control effect
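Single-point screen (50 µM final compound) in Neuro2A cells stimulated 20 min with 6 nM IGF at 37 deg C. After lysis, Ser473-phosphorylated Akt read by HTRF (ex 330 nm, em 615/665 nm) as the 665/615 ratio.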
N370S GC: inhibitors or activators of N370S glucocerebrosidase for Gaucher disease | P04062 | N370S GC spleen homogenate, 4MU-glucoside fluorescence | Potency, µM (doses to about 59.4 µM), for the others: at the highest dose activity change, negative = inhibition, actives largely listed as inhibitors | 330,000 tested, 0.092% active | AID 2101;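 further: potency means the concentration at half of the fitted maximal effect; 0% = full enzyme activity and -100% = no enzyme basal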
Pin1 inh: blocks the human prolyl isomerase Pin1 | Pin1 FP peptide displacement, HiFluor488, 10 min | Potency, µM (highest dose often 115 µM), for the others: at the top dose activity, negative = inhibition, actives largely listed as inhibitors | 390,000 tested, 0.009% active; active means well fitted inhibition curve with a large enough effect in the polarisation, with a control signal flat, not every such curve was filed as active; inconclusive means small, poorly fitted or top-dose-only effect, or effect the other way, or a change in a side signal; inactive means no such curve, though single readings can be large or run the other way; the % refers to the polarisation; further: potency means the concentration at half of the fitted maximal effect; on the % scale 0 is the no-effect control and ±100 the full control effect
Target sequence (Q13526 whole entry, looked up): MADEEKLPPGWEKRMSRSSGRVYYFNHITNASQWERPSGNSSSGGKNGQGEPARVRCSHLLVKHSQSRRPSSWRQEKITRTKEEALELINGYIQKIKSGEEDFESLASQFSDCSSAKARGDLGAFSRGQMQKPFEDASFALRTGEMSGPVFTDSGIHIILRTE
* marks the source's active call; other numbers are inactive results; i = inactive; ? = inconclusive; nt = no result given; [ ] = dose if it differs, or a comment. Unless noted, the call rests on the fitted dose curve; in most records, active means well fitted curve in the direction sought with a large enough effect; inconclusive means small, poorly fitted or top-dose-only effect, or another doubt; inactive means no such curve, though single readings can be large; an effect the other way counts as inactive or inconclusive.

SMILES	TrxR1 substrate	A-T KAP1 phos	rTrxR1 inhibitor	pAkt inh	N370S GC	Pin1 inh
CCCSc1cc(NCCOC(=O)CCC)c([N+](=O)[O-])c2nonc12	-4.0%	-5.2%	?	i	28.7%	-8.3%
CN(C)c1ccc(C(CNS(=O)(=O)c2ccc(Br)cc2)N2CCCC2)cc1 (stereo not given)	1.1%[57.1 µM]	nt	17.8%[57.1 µM]	nt	nt	-1.7%
O=C(NCC(c1cccnc1)N1CCN(Cc2ccccc2)CC1)C(=O)Nc1cccc(Cl)c1 (stereo not given)	-2.2%	nt	14.3%	nt	nt	-1.4%
CC(=O)Nc1ccc(OCc2cccc(C3Nc4ccccc4C(=O)N3Cc3ccco3)c2)cc1 (stereo not given)	nt	nt	nt	nt	nt	22.6%
Cc1ccc(C(=O)OCn2ncc(Cl)c(Cl)c2=O)cc1	0.7%	5.2%	12.6µM*	i	7.9%	-0.1%
O=S(=O)(c1ccccc1)c1nc(-c2ccccc2)oc1N1CCCCC1	2.5%	nt	44.7µM*	i	24.7%	-9.8%
Cn1nnnc1Sc1ncnc2scc(-c3ccc(S(C)(=O)=O)cc3)c12	nt	nt	nt	nt	nt	0.2%
Nc1cc(OCC(F)(F)F)cc([N+](=O)[O-])c1	-5.3%	-0.7%	3.9%	i	3.0%	-1.6%
COc1cc(C2Sc3ccccc3NC3=C2C(=O)OC3)cc(OC)c1OC (stereo not given)	-4.1%	2.4%	-0.6%	i	-27.3%	-1.5%
Cc1ccc(NC(=O)COC(=O)/C=C/c2ccc(Br)o2)cc1S(=O)(=O)N(C)C	-1.5%	-4.4%	50.1µM*	i	-3.8%	-5.0%
CC(C)OP(=O)(OC(C)C)C1(O)C(=O)Nc2ccc(Br)cc21 (stereo not given)	-0.8%	-1.6%	39.8µM*	i	?	2.8%
O=C(CN1C(=O)c2ccccc2S1(=O)=O)Nc1cc(S(=O)(=O)N2CCOCC2)ccc1N1CCOCC1	-5.3%	nt	8.6%	nt	nt	-5.3%
O=C1C(=O)N(CCN2CCOCC2)C(c2ccccn2)/C1=C(/O)c1ccc(F)cc1 (stereo not given)	-10.2%	-0.4%	?	i	0.9%	?
O=C(OCC(=O)N1N=C(c2ccc(Cl)cc2)CC1c1ccco1)c1cccnc1 (stereo not given)	-0.2%	12.3%	7.08µM*	i	nt	nt
C=CCn1c(SCC(=O)NCc2ccco2)nc2ccccc2c1=O	-0.5%[57.1 µM]	0.4%	-1.5%[57.1 µM]	i	4.0%	-6.8%
COc1ccc(CCn2c(=S)[nH]c(=O)c3nccnc32)cc1OC	-4.7%	nt	-6.5%	nt	nt	-12.3%
Cc1c(CCO)sc[n+]1CC(=O)c1ccccc1	4.5%	nt	-1.7%	nt	nt	nt
COc1ccc(-c2noc(CCC(=O)O)n2)cc1	-14.5%	?	-4.0%	i	10.4%	-5.6%
O=C(C1=C(O)C(=O)N(CCN2CCOCC2)C1c1cccc(F)c1)c1cc2ccccc2o1 (stereo not given)	-12.2%	-13.6%	?	i	-4.4%	6.7%
Cc1nn(C(C)C(=O)NCCCN2CCCCCC2)c(=O)c2c1sc1ccccc12 (stereo not given)	1.5%	8.0%	50.1µM*	i	-2.7%	15.5%
Cn1c(=O)n(Cc2ccccc2)c(=O)c2c1nc1n2CCCN1Cc1ccccc1	6.5%[57.1 µM]	-1.5%	18.9%[57.1 µM]	i	10.2%	-9.7%
CCN1CCOC(=O)C1CC(=O)Nc1cc(C)cc(C)c1 (stereo not given)	-4.4%	nt	11.2µM*	nt	nt	-0.5%
O=C(C1=C(O)C(=O)N(CCCN2CCOCC2)C1c1ccncc1)c1cc2ccccc2o1 (stereo not given)	nt	6.1%	nt	nt	-6.0%	nt
CCc1cccc(N(C)C(N)=Nc2cccc3ccccc23)c1	7.2%[57.1 µM]	29.7%	12.5%[57.1 µM]	i	12.6µM*	2.3%
O=C(C1=C(O)C(=O)N(CCN2CCOCC2)C1c1ccc(Br)cc1)c1cc2ccccc2o1 (stereo not given)	-7.1%	9.6%	10.0%	nt	-13.5%	-4.6%
SMILES	TrxR1 substrate	A-T KAP1 phos	rTrxR1 inhibitor	pAkt inh	N370S GC	Pin1 inh
O=C(C1=C(O)C(=O)N(Cc2ccco2)C1c1cccnc1)c1cc2ccccc2o1 (stereo not given)	-7.3%	-11.2%	12.6µM*	-82.1%*	-1.0%	-13.7%
CCOc1ccc(N(CC(=O)Nc2cc(C)ccc2C)S(=O)(=O)c2c(C)[nH]c(=O)[nH]c2=O)cc1	-8.6%	28.2µM*	-14.0%	i	?	-0.8%
COCCCNC(=O)CNC(=O)c1cn(-c2ccccc2OC)c(=O)c2ccccc12	5.7%	-1.1%	19.5%	i	-4.8%	-12.5%
Cc1nn(-c2ccccc2)c2nc(-c3ccco3)cc(C(=O)O)c12	-18.3%[57.1 µM]	10.6%	?	i	-6.9%	?
CC1=CC(=O)C2=C(C)CC[C@H]3[C@H](C)C(=O)O[C@@H]3C12 (stereo not given in full)	nt	nt	nt	nt	-4.5%	nt
NC(=S)NNC(=O)COc1ccccc1O	7.8%	15.8µM*	8.3%	i	-10.4%	-1.7%
CC(C)CN1CCCC2(CCN(C(=O)c3cnccn3)CC2)C1	nt	nt	nt	nt	-3.4%	nt
O=c1c(Br)c(Br)cnn1-c1ccccc1	11.0%	-2.1%	?	i	0.9%	-1.7%
CCCn1nc(C(=O)OCC(=O)Nc2ccc(C)cc2)c2ccccc2c1=O	-5.2%	4.5%	5.4%	i	nt	3.1%
COc1cccc(-c2nnc(SCC(=O)Nc3ccc4c(c3)OCCO4)n2Cc2ccco2)c1	-9.3%[57.1 µM]	-9.5%	11.5%[57.1 µM]	-114.5%*	7.7%	0.5%
Nc1nc(Sc2c([N+](=O)[O-])cc(C(F)(F)F)cc2[N+](=O)[O-])n[nH]1	7.0%[57.1 µM]	-16.5%	15.8µM*	i	-5.3%	2.6%
Cc1ccc(NS(=O)(=O)c2cc3c(cc2-c2cn[nH]c2)NC(=O)CO3)cc1C	nt	nt	nt	nt	nt	-8.6%
O=C(Nc1ccccc1)C1CCN(c2ncc(-c3ccc4c(c3)OCCCO4)s2)CC1	nt	nt	nt	nt	nt	-1.7%
CN(C)CCN(C(=O)CCS(=O)(=O)c1ccccc1)c1nc2c(F)cccc2s1	-7.7%	-2.6%	25.1µM*	i	-2.5%	-7.1%
Clc1ccccc1Cn1c(/C=C/c2ccco2)nc2ccccc21	-1.2%	6.4%	50.1µM*	i	1.7%	37.4%
CCCc1cc(=O)oc2c(CN(CC)CC)c(O)c(Cl)cc12	953.1%	24.3%	17.8µM*	i	?	-4.4%
O=Cc1ccc(N2CCCC2)c(F)c1	-22.3%	2.1%	-28.1%	i	2.8%	0.7%
Cc1ccc(N2C(=O)CC(Nc3ccc(Cl)c(S(=O)(=O)N(C)C)c3)C2=O)c(C)c1 (stereo not given)	5.3%	1.2%	50.1µM*	i	3.0%	0.7%
COc1ccccc1/C=C/C=C1\Oc2c(ccc(O)c2CN2CCN(CCO)CC2)C1=O	1.3%	-0.9%	25.1µM*	i	?	?
O=c1cc(N2CCN(c3ccccc3)CC2)[nH]c(=O)n1Cc1ccc(F)cc1	3.4%[57.1 µM]	-4.7%	-32.0%[57.1 µM]	i	14.8%	15.3%
Cc1cc(C)n(C(C[N+](=O)[O-])c2ccc(Cl)cc2)n1 (stereo not given)	3.8%	3.8%	5.62µM*	i	-6.9%	0.1%
CC(=O)C1=C(O)C(=O)N(CCN2CCOCC2)C1c1ccccc1 (stereo not given)	-3.1%	0.7%	50.1µM*	i	0.3%	1.8%
O=C(CN1CCCCCC1)Nc1ccccc1F	7.7%[57.1 µM]	3.5%	5.2%[57.1 µM]	i	-10.1%	7.9%
